The test has as its target Small nuclear ribonucleoprotein G (UniProt P62308). In words: cross-link between two proteins; cross-linking mass spectrometry.

From paper PMC10943123 come the findings set out here.

Regarding “Small nuclear ribonucleoprotein-associated proteins B and B', P14678”, the “listed as a hit” value is recorded as “yes”.
